Test results reported in PubChem BioAssay (NCATS).
Results filed as inconclusive are left out. Activity calls are given as the source filed them. The call rests on the fitted dose curve; in most records, active means well fitted curve in the direction sought with a large enough effect; inconclusive means small, poorly fitted or top-dose-only effect, or another doubt; inactive means no such curve, though single readings can be large; an effect the other way counts as inactive or inconclusive.

Legend:
[1] = Confirmation and Secondary Assay for Modulators of Hemoglobin Beta Chain Splicing at IVS2 654 locus (AID 910);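 further: per-well total GFP intensity by laser scanning cytometry after 2-day treatment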
Outline: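 HeLa cells stably carrying EGFP interrupted by mutant beta-globin IVS2-654 intron (CMV-driven) were treated with compound for 2 days at 37C; corrected splicing was scored as total peak GFP intensity per well (488 nm excitation, 500-520 nm emission).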

[2] = Confirmation and Secondary Assay for Modulators of Hemoglobin Beta Chain Splicing at IVS2 705 locus (AID 930);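 further: HeLa cells stably expressing the EGFP-705 splicing reporter; GFP fluorescence per well restored by corrected splicing of the IVS2-705 intron in EGFP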
Outline: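 HeLa EGFP-705 reporter; 500 cells/well, o/n 37C 5% CO2; cpd 2 d; 488 ex/500-520 em laser scan; total peak GFP intensity/well. Ref: 500 nM […] antisense PNA.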

[3] = target: ATP-dependent 6-phosphofructokinase (Trypanosoma brucei brucei) (UniProt O15648); test: qHTS Assay to Find Inhibitors of T. brucei phosphofructokinase: hit validation (AID 492961);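 further: luminescence reports ADP formed as PFK phosphorylates fructose-6-phosphate with ATP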
Outline: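 Percent activity derived from corrected luminescence, normalized between 0x and 1x enzyme controls, then fitted to concentration-response curves. Conditions: 1.25 nM PFK, 0.1 mM ATP, 0.5 mM F6P, 45 min RT.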

[4] = S16 Schwann cell PMP22 intronic element firefly luciferase assay (AID 624032); further: nearly all actives have a fitted effect of over 30% in size
Outline: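 Rat S16 Schwann cells stably carrying a PMP22 intronic element-driven Fluc reporter were seeded overnight, then exposed to compounds for 24 h at 37 °C. Luminescence was normalized to PTC124 (positive control) and DMSO (0% activity).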

7G8 = test: qHTS profiling for inhibitors of Plasmodium falciparum proliferation (AID 504749); further: nearly all actives have a fitted effect of over 60% in size; further: potency means the concentration at half of the fitted maximal effect; details: P. falciparum in erythrocytes, SYBR Green DNA, 72 h; series mostly up to 12.8 µM
Outline: (§1)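 Fluorescence of SYBR Green-bound parasite DNA, read at 485/535 nm, served as the growth measure. Infected erythrocytes were cultured with compound 72 h; artemisinin (0.29 uM) and DMSO wells defined the normalization range.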

ATS95 = test: as above; details: P. falciparum in erythrocytes, SYBR Green DNA, 72 h; series mostly up to 12.8 µM
Outline: as §1

CP203 = test: as above; details: P. falciparum in erythrocytes, SYBR Green DNA, 72 h; series mostly up to 12.8 µM
Outline: as §1

CP215 = test: as above; details: P. falciparum in erythrocytes, SYBR Green DNA, 72 h; series mostly up to 12.8 µM
Outline: as §1

CP260 = test: as above; details: P. falciparum in erythrocytes, SYBR Green DNA, 72 h; series mostly up to 12.8 µM
Outline: as §1

CP266 = test: as above; details: P. falciparum in erythrocytes, SYBR Green DNA, 72 h; series mostly up to 12.8 µM
Outline: as §1

ICS = test: as above; details: P. falciparum in erythrocytes, SYBR Green DNA, 72 h; series mostly up to 12.8 µM
Outline: as §1

P94_40 = test: as above; details: P. falciparum in erythrocytes, SYBR Green DNA, 72 h; series mostly up to 12.8 µM
Outline: as §1

[5] = target: Cytochrome P450 3A4 (Homo sapiens) (UniProt P08684); test: qHTS Assay for Inhibitors and Substrates of Cytochrome P450 3A4 (AID 884); further: nearly all actives have a fitted effect of over 50% in size; further: potency means the concentration at half of the fitted maximal effect
Outline: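 Luminescent readout of luciferin produced by CYP3A4 (20 nM) dealkylation of Luciferin-PPXE, 25 uM (its KM). NADPH-driven reaction ran 60 min at RT after 10 min compound preincubation; data scaled to 57 uM ketoconazole as 100% inhibition.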

W2 = test: qHTS profiling for inhibitors of Plasmodium falciparum proliferation (AID 504749); further: nearly all actives have a fitted effect of over 60% in size; further: potency means the concentration at half of the fitted maximal effect; details: P. falciparum in erythrocytes, SYBR Green DNA, 72 h; series mostly up to 12.8 µM
Outline: as §1

[6] = target: Cytochrome P450 3A4 (Homo sapiens) (UniProt P08684); test: qHTS Assay for Activators of Cytochrome P450 3A4 (AID 885); further: nearly all actives have a fitted effect of over 65% in size
Outline: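 Using 20nM recombinant human CYP3A4 in potassium phosphate (200mM), substrate Luciferin-PPXE at 25uM, luminescent luciferin detection followed a 60-min RT NADPH reaction; data scaled to 57 uM ketoconazole.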

Measured: Potency

Sequence of Cytochrome P450 3A4 (Homo sapiens) (P08684 whole entry, looked up): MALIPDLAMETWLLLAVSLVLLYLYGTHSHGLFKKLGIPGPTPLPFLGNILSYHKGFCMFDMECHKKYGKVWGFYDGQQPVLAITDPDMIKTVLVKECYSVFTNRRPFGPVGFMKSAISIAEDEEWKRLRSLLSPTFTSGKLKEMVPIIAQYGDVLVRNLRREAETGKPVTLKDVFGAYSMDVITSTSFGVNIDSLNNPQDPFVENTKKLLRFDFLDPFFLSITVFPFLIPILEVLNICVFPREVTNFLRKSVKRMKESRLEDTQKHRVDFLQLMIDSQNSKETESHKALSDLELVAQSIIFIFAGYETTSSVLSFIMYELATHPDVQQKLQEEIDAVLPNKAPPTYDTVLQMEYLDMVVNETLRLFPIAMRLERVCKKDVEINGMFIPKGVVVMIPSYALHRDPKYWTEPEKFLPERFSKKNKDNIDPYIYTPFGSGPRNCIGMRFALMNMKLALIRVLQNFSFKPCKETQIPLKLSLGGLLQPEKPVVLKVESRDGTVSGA
Sequence of ATP-dependent 6-phosphofructokinase (Trypanosoma brucei brucei) (O15648 whole entry, looked up): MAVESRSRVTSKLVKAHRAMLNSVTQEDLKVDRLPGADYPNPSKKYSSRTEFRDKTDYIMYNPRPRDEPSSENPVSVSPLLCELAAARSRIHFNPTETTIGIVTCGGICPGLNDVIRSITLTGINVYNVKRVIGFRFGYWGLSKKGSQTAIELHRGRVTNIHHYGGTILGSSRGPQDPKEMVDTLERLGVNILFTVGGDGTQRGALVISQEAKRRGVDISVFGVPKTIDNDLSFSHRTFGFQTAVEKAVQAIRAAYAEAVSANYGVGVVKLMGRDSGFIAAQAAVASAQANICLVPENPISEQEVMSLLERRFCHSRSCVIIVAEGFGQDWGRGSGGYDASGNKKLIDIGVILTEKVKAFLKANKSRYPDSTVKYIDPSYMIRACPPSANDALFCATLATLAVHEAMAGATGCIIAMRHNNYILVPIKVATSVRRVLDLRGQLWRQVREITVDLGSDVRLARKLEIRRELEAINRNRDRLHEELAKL

CC1(C)OC2CC(=O)OC[C@@]23C1CC(=O)[C@]1(C)C3CC[C@@]2(C)C(c3ccoc3)OC(=O)C3O[C@@]321 (some centres undefined)
not listed: [5] | W2 | [6]
inactive: all other assays above

O=C1OC(CO)C(O)C(O)C1O (centres undefined)
not listed: [4] | [6]
inactive: all other assays above

CN1CC(=O)N=C1N
not listed: [6]
inactive: all other assays above

CCCC(=O)O[C@]1(C(=O)CO)CCC2[C@@H]3CCC4=CC(=O)CC[C@]4(C)C3C(O)C[C@]21C (some centres undefined)
not listed: [4] | [6]
inactive: all other assays above

OCC1OC([S-])[C@H](O)C(O)C1O.[Au+] (some centres undefined)
not listed: 7G8 | W2 | [6]
inactive: all other assays above

Cc1cc(O)c(C=O)c2c1C(=O)Oc1c(C)c(O)c3c(c1O2)C(O)OC3=O (centres undefined)
inactive: [1] | [2]

CC1(C)OC2CO[C@]3(COS(N)(=O)=O)OC(C)(C)OC3C2O1 (some centres undefined)
not listed: 7G8 | [6]
inactive: all other assays above

COc1cc(C2c3cc4c(cc3C(O[C@@H]3OC5COC(c6cccs6)OC5C(O)C3O)C3COC(=O)C23)OCO4)cc(OC)c1O (some centres undefined)
active: [5] 6.31 µM | 7G8 0.631 µM | ATS95 2.51 µM | CP203 3.79 µM | CP215 4.26 µM | CP260 1.12 µM | CP266 4.78 µM | ICS 1.26 µM | P94_40 1.26 µM | W2 1.2 µM
inactive: [6] | [1] | [2] | [3]

COc1ccc2cc(C(C)CO)ccc2c1 (centres undefined)
not listed: [6]
inactive: all other assays above

CC(=O)N[C@H](CC(C)C)C(=O)O
not listed: CP260 | [5] | [6]
inactive: all other assays above

COC1C=CO[C@@]2(C)Oc3c(C)c(O)c4c(O)c(c5c(nc6cc(C)ccn65)c4c3C2=O)NC(=O)/C(C)=C\C=CC(C)C(O)[C@@H](C)C(O)C(C)[C@@H](OC(C)=O)C1C (some centres undefined)
inactive: [1] | [2] | [3]
active: 7G8 3.16 µM | ATS95 10 µM | CP215 13.5 µM | CP260 11.2 µM | ICS 5.01 µM | P94_40 5.01 µM | W2 1.9 µM

CC(=O)OC1CCC2C3CCc4cc(O)ccc4C3CCC12C (centres undefined)
not listed: 7G8 | ICS | [5] | W2 | [6]
inactive: all other assays above
